APEX1 inh: blocks human APE1 abasic DNA cleavage | P27695 | recombinant APE1, TAMRA/BHQ-2 abasic DNA cleavage fluorescence | Potency, µM (series often up to 65.8 µM), without a hit: at the top dose activity change, negative = inhibition, most hits filed as inhibitors | actives 0.35% (n = 350,000) | AID 2517;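 further: plate controls were vehicle for no effect and reference inhibitor for full effect; nearly all actives have a fitted effect of over 55% in size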
Target sequence (P27695 whole entry, looked up): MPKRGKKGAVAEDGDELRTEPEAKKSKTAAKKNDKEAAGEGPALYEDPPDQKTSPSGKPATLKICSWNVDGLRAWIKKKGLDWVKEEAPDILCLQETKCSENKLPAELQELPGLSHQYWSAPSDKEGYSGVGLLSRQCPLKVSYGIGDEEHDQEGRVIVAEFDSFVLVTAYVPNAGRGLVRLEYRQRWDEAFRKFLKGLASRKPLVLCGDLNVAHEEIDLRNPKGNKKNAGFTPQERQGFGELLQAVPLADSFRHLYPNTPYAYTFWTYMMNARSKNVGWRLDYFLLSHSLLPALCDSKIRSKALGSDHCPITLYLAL
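Activity was derived from the fluorescence gain between first and third kinetic reads (60 s intervals, ex 525/em 598 nm) after 50 nM THF-abasic TAMRA/BHQ-2 duplex was added to 0.75 nM APE1 preincubated 15 min with compound.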
WRN helicase inh: blocks human WRN helicase. Q14191. WRN helicase unwinding, fluorescent forked duplex, kinetic. Potency, µM (series often up to 114 µM), for inactives: at the highest dose activity change, negative = inhibition, most hits filed as inhibitors. actives 0.46% (n = 360,000); further: nearly all actives have a fitted effect of over 55% in size
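Kinetic fluorescence helicase assay: unwinding of a quenched forked DNA duplex (100 nM final) with 2 mM ATP final raises red fluorescence (525/598 nm). Compounds sat 15 min at room temperature with 20 nM WRN beforehand.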
L3MBTL1 block: blocks human L3MBTL1 | AlphaScreen L3MBTL1–H3K9me1 peptide binding | Potency, µM (titrated, usually from 57.1 µM), for inactives: at the highest dose activity, negative = inhibition, hits mostly inhibitors | actives 0.66% (n = 230,000) | Q9Y468; further: nearly all actives have a fitted effect of over 60% in size
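Displacement of a biotinylated histone H3(1-15) peptide monomethylated at Lys9 (75 nM) from L3MBTL1 (50 nM) was measured by AlphaScreen after a 30 min room-temperature compound incubation; cefsulodin titration served as intraplate control.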
BLM helicase inh: blocks DNA unwinding by human BLM helicase; AID 2528; actives 0.2% (n = 350,000); P54132; recombinant BLM DNA unwinding, fluorescence dequenching; Potency, µM (highest dose often 56.1 µM), without a hit: top-dose activity change, negative = inhibition, hits mostly inhibitors;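 further: plate controls were vehicle for no effect and no enzyme for full effect; nearly all actives have a fitted effect of over 35% in size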
FEN1 inh: inhibitors of human flap endonuclease 1. actives 0.35% (n = 390,000). Potency, µM (series often up to 114 µM), for inactives: at the highest dose activity change, negative = inhibition, hits mostly inhibitors. AID 588795. Recombinant FEN1 flap cleavage, fluorescence, 15 min. P39748; further: nearly all actives have a fitted effect of over 65% in size
Target sequence (P39748 whole entry, looked up): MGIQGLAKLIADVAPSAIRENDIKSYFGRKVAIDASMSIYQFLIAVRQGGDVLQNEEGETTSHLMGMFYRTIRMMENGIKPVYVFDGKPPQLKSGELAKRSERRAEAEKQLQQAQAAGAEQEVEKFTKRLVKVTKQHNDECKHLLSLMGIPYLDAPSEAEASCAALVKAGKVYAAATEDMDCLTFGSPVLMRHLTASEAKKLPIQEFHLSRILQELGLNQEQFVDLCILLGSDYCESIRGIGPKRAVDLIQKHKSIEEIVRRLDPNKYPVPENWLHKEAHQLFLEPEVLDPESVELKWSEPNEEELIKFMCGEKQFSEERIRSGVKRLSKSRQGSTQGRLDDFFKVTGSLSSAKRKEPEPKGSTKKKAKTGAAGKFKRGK
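Quantitative HTS format: each compound was titrated, incubated with 10 nM nuclease for 15 min at room temperature, then challenged with flap substrate at 50 nM final. Signal change over 15 min gave concentration–effect curves.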
RECQ1 inh-1: blocks DNA unwinding by human RECQ1; actives 0.54% (n = 240,000); Potency, µM (top dose mostly 57.3 µM), for the others: top-dose activity, negative = inhibition, hits mostly inhibitors; AID 2549; P46063; RECQ1 DNA unwinding, red fluorescence kinetic read;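 further: plate controls were vehicle for no effect and no enzyme for full effect; nearly all actives have a fitted effect of over 30% in size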
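RECQ1T1 50 nM; forked duplex (20 bp + 30-nt ss tails) 200 nM, ATP 2 mM final; pH 8.0, 2 mM MgCl2, 2.5 ug/ml poly(dI-dC); 15 min compound preincubation; discontinuous kinetic read over 2 h at RT.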
RECQ1 conf: confirmation of human RECQ1 helicase inhibitors; shares compounds with RECQ1 inh-1; RECQ1 helicase DNA unwinding, fluorescence; Potency, µM (top dose mostly 229 µM), without a hit: at the top dose activity change, negative = inhibition, usual class: inhibitors; actives 28% (n = 610); AID 2708; further: nearly all actives have a fitted effect of over 45% in size
ADP FP counter: counter-screen for RECQ1 inhibitors: ADP displacement; shares compounds with RECQ1 inh-1; ADP fluorescence polarization displacement counterscreen; Potency, µM (titrated, usually from 228 µM), for the others: top-dose activity change, negative = inhibition, hits mostly inhibitors; actives 27% (n = 530); AID 2711; further: nearly all actives have a fitted effect of over 45% in size
RECQ1 inh-2: blocks human RECQ1 DNA unwinding; recombinant RECQ1 DNA unwinding, red fluorescence; Potency, µM (doses to about 119 µM), inactives show at the highest dose activity, negative = inhibition, most hits filed as inhibitors; shares compounds with RECQ1 inh-1; AID 504841; actives 15% (n = 1,100); further: nearly all actives have a fitted effect of over 50% in size
The depositor's hits bear a star; i = inactive; ? = inconclusive; · = no result shown; [ ] = another dose, or the depositor's remark. Most compounds without a hit are left out; they make up all but 1% or so of the library. The call rests on the fitted dose curve; in most records, active means well fitted curve in the direction sought with a large enough effect; inconclusive means small, poorly fitted or top-dose-only effect, or another doubt; inactive means no such curve, though single readings can be large; an effect the other way counts as inactive or inconclusive. Unless noted, on the % scale 0 is the no-effect control and ±100 the full control effect; potency means the concentration at half of the fitted maximal effect.

SMILES	APEX1 inh	WRN helicase inh	L3MBTL1 block	BLM helicase inh	FEN1 inh	RECQ1 inh-1	RECQ1 conf	RECQ1 inh-2	others
Cc1cc(C)n(CCc2nc(-c3ccco3)cs2)n1	?	?	·	?	-28%	35µM*	·	?
CC(=O)Oc1ccc(C(=O)[C@H]2[C@H]3C(=O)N(c4ccc5ccccc5c4)C(=O)[C@H]3[C@@H]3C=CC=NN32)cc1	13%	-9%[57.1 µM]	-7%	-11%	10%	32µM*	·	?
CCOC(=O)c1ccc(N2C(=O)c3[nH]nc(-c4ccccc4)c3C2c2cccs2)cc1 (stereo not given)	·	·	·	-13%	-4%	·	·	·
OCc1nc2ccccc2[nH]1	·	·	·	·	0%	·	·	·
O=C(Nc1ccc2nsnc2c1)N1CCCCCC1	-1%	1%	·	-2%	-1%	i	·	·
CCOc1ccccc1NC(=O)CN(C)S(=O)(=O)c1cnc[nH]1	-3%	9%	14%	-1%	3%	16µM*	-1%[114 µM]	-2%	ADP FP counter=8%[91.9 µM]
O=C(CSc1nn(-c2ccccc2)c(=S)s1)Nc1ncccn1	6%	-9%	·	-8%	-8%	-1%	·	·
COc1ccc(-c2cc(=O)c3cc(O)ccc3o2)cc1	1%	-5%	-8%	0%	-19%	?	·	-18%
CC(=O)C(Sc1ccc2nnc(-c3ccc(C)cc3)n2n1)C(C)=O	-15%	-1%	-12%	-6%	-20%	?	·	?
Cc1ccccc1NC(=O)CSc1nc(N)c2c3c(sc2n1)CSC(C)(C)C3	-2%	-13%	-5%	-6%	-2%	22µM*	·	-18%
C=C1CCN(C(C(=O)O)C(C)C)S(=O)(=O)c2ccccc21 (stereo not given)	22%	·	·	3%	?	16%	·	·
N#CC1=C(N)n2c(s/c(=C\c3ccco3)c2=O)=C(C#N)C1c1ccco1 (stereo not given)	7.1µM*	40µM*	25µM*	-6%	45µM*	8.9µM*	·	-31%
NC1=NC(=O)/C(=C/c2cccc(F)c2)S1	22%	9%	·	-4%	-5%	·	·	·
COC(=O)CS(=O)(=O)c1nc2ccccc2nc1N1CCCCC1	·	·	·	-11%	10%	·	·	·
C[n+]1cccc2c(Br)ccc([O-])c21	-11%	-11%[11.6 µM]	?	20µM*	1%	32µM*	·	-12%
Cc1ccc(S(=O)(=O)/N=C2/C=C(Sc3ncn[nH]3)C(=O)c3ccccc32)cc1	-11%	32µM*	-23%	16µM*	50µM*	?	·	?
Cc1sc(NC(=O)c2ccco2)c(C(c2cccnc2)N2CCN(c3ccc(F)cc3)CC2)c1C (stereo not given)	3%	-7%	-14%	-12%	-17%	40µM*	·	?
O=C(Cn1cc(C(=O)C2CC2)c2ccccc21)Nc1ccc(Br)cc1	·	·	·	-5%	13%	·	·	·
COC(=O)Cn1c(=NC(=O)c2ccc(S(=O)(=O)N3CCc4ccccc4C3)cc2)sc2cc(OC)ccc21	12%	-2%	15%	-3%	-1%	i	0%	·	ADP FP counter=10%
COc1ccc(-c2no[n+]([O-])c2C#N)cc1	1%	·	·	·	·	·	·	·
O=C(Cc1cccs1)NC1C(=O)N2C(C(=O)[O-])=C(C[n+]3ccccc3)CSC12 (stereo not given)	·	·	·	-22%	·	?	?	·	ADP FP counter=6.3µM*
Cc1cccc(CNc2cc(-c3ccoc3)ncn2)c1	-3%	·	·	-13%	·	?	·	-11%
COc1ccc(/C=C2\SC(=Nc3ccccc3)NC2=O)cc1	-18%	·	6%	-5%	·	·	·	·
Cn1c2cc(B(O)O)sc2c2cnn(Cc3c(F)cccc3Cl)c(=O)c21	?	·	5%	·	·	·	·	·
Cc1c(C)n(C(=O)CSc2nc3ccccc3[nH]2)c2ccccc12	14µM*	?	·	-11%	-9%	8.9µM*	50µM*	35µM*	ADP FP counter=3%[91.9 µM]
SMILES	APEX1 inh	WRN helicase inh	L3MBTL1 block	BLM helicase inh	FEN1 inh	RECQ1 inh-1	RECQ1 conf	RECQ1 inh-2	others
COc1ccc(-c2nc3cnc(N4CCNCC4)nc3n(Cc3cccc(OC)c3)c2=O)cc1	?	·	·	?	·	?	·	?
Cc1cc(NC(=O)CSc2ncnc3sccc23)no1	2%	-11%	-9%	-2%	-13%	0%	·	·
O=C(O)CCCCn1c(SCc2ccccc2Cl)nc2ccsc2c1=O	13%	1%	·	-1%	8%	-9%	10%	·	ADP FP counter=3%
CN(C)CC1CCn2c(c(C3=C(c4cn(C)c5ccccc45)C(=O)NC3=O)c3ccccc32)C1 (stereo not given)	-5%	·	·	-5%	·	?	·	79µM*
C=CC(=O)Nc1cccc(CN2C(=O)N(c3cc(OC)cc(OC)c3)Cc3cnc(NCCCCN(CC)CC)nc32)c1	·	2%	·	·	-11%	·	·	·
COC(=O)c1c(NC(=O)/C=C/C(=O)O)sc(C)c1-c1ccc(C(C)C)cc1	-3%	10%	-14%	-5%	-1%	?	·	-45%
O=C(Nc1cccc(S(=O)(=O)N2CCOCC2)c1)[C@@H]1CCCN1S(=O)(=O)c1ccc(Cl)cc1	-1%	-28%[57.1 µM]	-2%	-8%	19%	-1%	-9%	·	ADP FP counter=25%
O=C(CC1C(=O)NCCN1Cc1ccc(-c2ccccc2)cc1)NCCOc1cccnc1 (stereo not given)	-7%	0%	-4%	1%	19%	?	·	-14%
CCOc1ccc(N2C(=O)C(C)CNC2=S)cc1 (stereo not given)	·	?	·	·	1%	·	·	·
O=C1C=C(N2CCOCC2)c2cccc3cccc1c23	·	-21%	·	·	·	·	·	·
C/C=C(\C)C(=O)Nc1cccc(C2=NOC3(C2)C[C@@H](C(N)=O)N(C(=O)/C(C)=C/C)C3)c1 (stereo not given in full)	1%	0%	·	-2%	-1%	i	·	·
O=C1C(=O)C(c2ccc(O)cc2O)Oc2cc(O)cc(O)c21 (stereo not given)	·	·	·	·	20µM*	·	?	·
O=C1C(Cl)=C(N2CCC(C(=O)O)CC2)C(=O)c2ccccc21	?	-20%	-26%	-30%	-14%	22µM*	·	35µM*
Oc1[nH]c2ccc(Br)cc2c1N=NC(=S)N1CCOCC1	1%	-18%	?	-4%	0%	6%	·	·

Compound activity as filed in PubChem BioAssay.
